# esBAF inh – inhibitors of esBAF chromatin remodeling in mouse ES cells; Bmi1-luciferase knock-in reporter, 24 h; 100% = twice the neutral-well signal; reporter increase, % at 12.5 µM; hit rate 2% among 350,000; in the data active = activation above about 40%; inconclusive = no clear call, values can overlap the other calls;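 also: 0% = median of the plate's neutral control wells and 100% = double that signal; a rise in the Bmi1 reporter signal indicates esBAF inhibition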
# Wnt act – activates Wnt/beta-catenin signaling in a reporter cell assay | activation, % at 9.35 µM | activator, plate reader | hit rate 1.2% among 300,000 | AID 743398; in the data active = activation above about 30%, passing the limit was not always enough; inconclusive = no clear call, values can overlap the other calls;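 also: 0% = neutral control wells and 100% = positive control wells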
# Vif imaging – HIV Vif inhibition | HEK293T cells, Vif self-association by quenched fluorescence, imaging, 24 h | inhibition, % at 7.49 µM | hit rate 0.35% among 340,000; in the data active = inhibition above about 50%, passing the limit was not always enough; inconclusive = no clear call, values can overlap the other calls; inactive = below about 31%
# Glyco luc inh – blocks N-linked glycosylation in D54 reporter cells. hit rate 0.23% among 360,000. D54 ERlucT glycosylation luciferase reporter, 24 h; percent of 100 nM tunicamycin response. reporter increase, % at 12.5 µM. AID 588692;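 active = mean luciferase reporter signal, scaled so untreated is 0 and the glycosylation-blocking control 100, at or above a set limit in every replicate; inconclusive = mean reaches the limit but not every replicate does; inactive = mean below the limit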;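 also: luciferase carries N-glycosylation sites so blocking glycosylation raises the light; 0% = median of neutral control wells and 100% = median of 100 nM tunicamycin wells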
# MITF act – MITF TRPM1 promoter activation in melanoma cells; SK-MEL-5 TRPM1-promoter luciferase, 24 h; % of positive control, neutral wells = 0; activation, % at 12.5 µM; hit rate 0.75% among 300,000;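 active = mean activation of at least 80% with every replicate also reaching 80%; inconclusive = mean reaches 80% but some replicate falls short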;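 also: 0% = neutral control wells and 100% = parthenolide positive control wells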
# PfHsp90 set2 – growth inhibition of yeast expressing Plasmodium Hsp90 | hit rate 0.32% among 310,000 | S. cerevisiae expressing PfHsp90, BacTiter-Glo ATP, 48 h; yeast lacking PDR1 and PDR3 efflux regulators | AID 504621 | inhibition, % at 9.4 µM;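 active = every replicate shows inhibition above about 80%, whatever the replicate mean, limit read from the data; inconclusive = mean inhibition reaches the set limit but some replicate falls short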;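 also: 0% = DMSO neutral controls and 100% = 20 µM radicicol positive controls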
# Active calls of the source: *; ? = inconclusive; / = not tested or not shown. Hits are enriched below; roughly 3% of the tested compounds scored in any of these assays.
SMILES,esBAF inh,Wnt act,Vif imaging,Glyco luc inh,MITF act,PfHsp90 set2
N#C/C(=C1/CCCCCN1)c1nc2ccccc2s1,57.1*,/,-3.6,-0.5,1.4,-21.6
O=C(NNC(=S)Nc1ccccc1Cl)c1ccccc1,70.9*,23.7,-2.8,-2.7,92.9*,-6.3
CC(=O)Nc1cccc(NC(=O)c2cc3ccccc3o2)c1,/,50.6*,-2.4,-3.6,?,15.9
O=C(CSc1ncn(-c2ccccc2)n1)N1CCc2ccccc21,-4.8,/,/,1.3,-0.8,13.0
O=C(O)c1cccc2c1-c1ccc(Cl)cc1C2=O,/,-0.4,22.3,-0.1,23.4,-40.2
Brc1ccc(-c2csc(-c3ccncc3)n2)cc1,/,54.5*,-8.3,1.6,?,-34.7
Cc1ccc(C)c(OCc2cc(C(=O)N3CCOCC3)no2)c1,49.7*,15.0,-5.1,5.2,73.6,0.2
CC(=O)Nc1cccc(NC(=O)c2cc(-c3cccnc3)nc3ccc(Cl)cc23)c1,/,-1.4,-7.6,8.1,-1.7,6.4
Cc1onc(-c2ccccc2)c1C(=O)NC(=S)NNC(=O)c1ccc(O)cc1O,/,-13.4,-25.3,-11.2,-44.3,-9.4
CN(C)c1ccc(-c2ccc3c(=O)c4ccccc4n(C)c3c2)cn1,48.7*,36.4*,7.5,-5.3,26.7,-3.3
COc1cccc(S(=O)(=O)N2CCCCN3[C@H](C2)[C@@H](c2ccc(C#CCC(C)C)cc2)[C@@H]3CO)c1,2.5,/,/,/,/,/
Cc1cc(C(=O)Nc2ccc3c(c2)CCC3)ccc1[N+](=O)[O-],/,51.3*,-2.6,-6.6,/,/
CC(=O)c1nn(-c2ccc(Br)cc2)cc1C(=O)c1ccccc1,/,-4.8,-2.1,1.0,-9.0,26.8
Clc1ccccc1C1CC(c2ccccc2)Nc2ncnn21 (stereo not drawn),-5.4,-1.7,1.1,1.4,-5.3,18.8
OCCNc1nc(N2CCN(Cc3ccccc3)CC2)nc2ccccc12,/,/,/,/,3.9,-5.8
Cc1ccccc1OCc1nc(-c2ccccc2)no1,/,/,0.1,-2.0,96.7*,2.5
Cc1ccc(C(OCC(C)(C)C[N+](C)(C)C)c2ccccc2)cc1 (stereo not drawn),/,-1.1,-1.1,-0.1,-0.5,10.2
O=c1cc(-c2ccc(Cl)cc2)[nH][nH]1,-14.9,/,57.4*,-0.8,/,-6.2
Cc1cccc(Nc2nc(N)nc(CCl)n2)c1,/,7.3,141.9*,10.8,/,-5.6
Cc1ccc2nc(-c3ccc(SCC(=O)Nc4nc(C)cs4)nc3)[nH]c2c1,/,/,1.9,-3.5,-10.2,23.8
CCN(C(=O)COC(=O)c1cc(Cl)ccc1OC)c1c(N)n(Cc2ccccc2)c(=O)[nH]c1=O,-9.5,-1.9,1.2,3.0,13.5,-12.2
CCC(=O)N1CCc2nc(-c3ccccc3)sc2C1,46.3*,13.2,-2.0,-0.3,84.0*,-12.7
COc1cc2nc(N(C)C)nc(N)c2cc1OC,-8.8,-5.0,-14.6,47.6*,0.1,/
O=[N+]([O-])c1ccccc1N=NNc1ccccc1,113.3*,13.9,-0.7,-0.9,41.0,9.4
CCc1cc(/C(Cc2ccc3ccccc3n2)=N\O)c(O)cc1O,50.1*,-5.7,-2.1,-3.8,-7.6,-2.4
SMILES,esBAF inh,Wnt act,Vif imaging,Glyco luc inh,MITF act,PfHsp90 set2
CC(C)C[C@H]1CNC(=O)C(=O)N1C[C@@H]1CCCN1C[C@H](Cc1ccc(O)cc1)N1C[C@H](Cc2ccccc2)N(CC2CCCCCC2)C(=O)C1=O,/,-2.1,/,/,/,/
O=C(CCNC(=O)c1ccccc1Cl)Nc1nc(-c2ccc(F)cc2)cs1,/,-2.4,-15.5,-0.5,-3.5,1.3
Cc1cccc(COC(=O)CCCNC(=O)c2ccc(Cl)cc2)c1,6.6,0.6,-2.3,0.7,6.0,93.4*
COc1ccccc1CNC(=O)Cc1ccc(Br)cc1,/,-0.1,2.8,1.6,1.4,7.0
O=C(N/N=C/c1c[nH]c2ccccc12)c1ccccc1,30.2,5.7,?,1.2,/,-39.4
COc1ccc(CC(=O)NNC(=S)NC(=O)c2cccnc2)cc1,-4.9,-0.6,3.9,2.5,-0.6,-3.6
O=c1c(N=Nc2ccccc2)c[nH]n1-c1ccccc1,18.1,44.9*,/,-6.4,/,/
Cc1nnc2ccc(-c3cccc(NS(=O)(=O)c4ccccc4[N+](=O)[O-])c3)nn12,/,6.0,?,4.4,25.2,25.2
Cc1c(-c2nc(-c3cccnc3)no2)cccc1[N+](=O)[O-],/,0.1,-2.1,-0.8,12.1,-39.1
O=C(CC(Nc1ccccc1Cl)C(=O)O)c1ccccc1 (stereo not drawn),/,-2.3,-0.8,-13.6,-3.0,1.9
CCC1(CC)NC(=O)NC1=O,0.6,/,-3.8,-3.6,5.3,-3.2
CCCCCCCCCCS(=O)(=O)N/N=C/c1ccccc1OC,-4.8,/,-0.2,0.6,0.2,3.0
CCCCn1c(N)c(N(Cc2ccccc2OC)C(=O)CC2OC(=O)c3ccccc32)c(=O)[nH]c1=O (stereo not drawn),7.5,31.8*,17.7,-0.3,4.7,-17.1
O=C(c1ccccc1)c1cccc(NC(=O)c2ccco2)c1,65.7*,/,/,-2.8,48.8,-23.4
Cc1ccc(SCC(=O)Nc2ccc(-c3nc4ccccc4[nH]3)cc2)cc1,61.1*,-2.4,/,?,-6.2,16.4
Cc1cc2c(cc1C)CSC(c1ccccc1O)SC2,-1.2,/,-15.9,-6.5,/,-39.9
COc1ccc(-c2nn(-c3ccccc3)cc2CO)cc1,17.4,11.6,4.0,2.2,50.9,/
CCc1cc(C(=O)Nc2ccc(OC)nc2)sc1C,46.7*,21.2,-8.7,-1.3,58.6,-30.2
O=C1c2cccc3c([N+](=O)[O-])ccc(c23)C(=O)N1c1ccccn1,-3.4,-21.7,112.9*,9.2,/,13.1
COCCN1CCN(C(=O)c2cc(COc3ccc(Cl)cc3OC)on2)CC1,?,35.7*,-6.4,0.6,79.2,7.0
O=C(OCn1ncc(Br)c(Br)c1=O)c1ccccc1Cl,/,/,?,-17.7,-88.2,90.5*
Cc1nc(N/N=C/c2ccccn2)sc1C,/,-7.2,/,/,/,/
Cc1cc(=O)oc2cc(OCc3ccccc3)ccc12,25.8,14.6,10.6,-3.8,60.2,-15.3
O=C(CCN1CCCCCC1)c1ccccc1,-3.1,-3.2,20.4,-1.5,-0.5,-3.0
CN(C)S(=O)(=O)c1cccc(-c2cn3cccnc3n2)c1,/,-2.1,-1.0,0.2,-2.9,12.8
C[C@@H]1CN([C@H](C)CO)C(=O)c2cccc(NC(=O)C3CC3)c2O[C@@H]1CN(C)Cc1ccccc1,0.3,/,/,/,/,/

# High-throughput results deposited in PubChem by Broad Institute.
